Results filed as inconclusive are left out. Active and inactive are the calls of the source. Rule for the calls: active = hit-call score of the fitted dose curve at least 0.9, where 1 is the maximum; inconclusive = response in the unintended direction; inactive = score below 0.9.
Experiments:
[1] = ACEA_AR_agonist_AUC_viability: ACEA Biosciences xCELLigence Real-Time Cell Analysis on Androgen Receptor Agonism for Viability (AID 2283775);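 for AC50: viability read 80 hours after compound addition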
Summary of the method: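 Viability endpoint from xCELLigence impedance in 22Rv1 prostate cells at 80 h. Eight-point series, 100 uM maximum final.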

[2] = ACEA_AR_antagonist_AUC_viability: ACEA Biosciences xCELLigence Real-Time Cell Analysis on Androgen Receptor Antagonism for Viability (AID 2283776);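 note: 22Rv1 human prostate cancer cells growing on impedance electrode plates; area under impedance growth curve at 80 h after dosing as viability; hits lower the growth signal relative to DMSO meaning cytotoxicity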
Summary of the method: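 Real-time electrical impedance tracks 22Rv1 proliferation after continuous compound exposure (top 100 uM final, 1:4 steps, 8 concentrations). The 80 h area-under-curve serves as the cytotoxicity readout relative to DMSO.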

[3] = ACEA_ER_AUC_viability: ACEA Biosciences xCELLigence Real-Time Cell Analysis on Estrogen Receptor Agonism for Viability (AID 2283782);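 note: hit means loss of impedance signal meaning reduced cell growth or viability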
Summary of the method: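 Read-out: real-time electrical impedance (RT-CES) area under curve, loss of signal taken as reduced viability, normalized to DMSO baseline. T-47D cells, charcoal-stripped serum medium, compounds up to 100 uM final, continuous exposure, 80 h.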

[4] = ArunA_Migration_hNC: ArunA Biomedical's Oris Neural Crest (hNC) Cell Migration Assay (AID 2283755)
Summary of the method: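 Calcein-AM fluorescence (ex494 nm/em 517 nm) in the stopper-defined detection zone quantifies migration of hNC cells after 72 h chemical exposure; 60,000 cells/well plated on Matrigel with LIF and bFGF, 16 h pre-incubation. DMSO baseline.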

[5] = ArunA_NOG_NucleusCount: ArunA Biomedical's Neurite Outgrowth (NOG) Assay for Nucleus Count (AID 2283756)
Summary of the method: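 Viable neuron count, from Hoechst nuclei passing size and intensity gates, imaged at 20x on differentiated H9-derived human neurons. Exposure lasted 48 h from seeding; activity was scored relative to DMSO.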

[6] = ArunA_NOG_BranchPointsPerNeurite: ArunA Biomedical's Neurite Outgrowth (NOG) Assay for Branch Points Per Neurite (AID 2283759)
Summary of the method: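 Automated image analysis traced neurites (processes >10 um) from valid cell bodies after Hoechst and βIII-tubulin staining. hNN cells from H9 embryonic stem cells, 48 h exposure. Fitted bidirectionally against DMSO.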

[7] = STM_H9_NormalizedViability: Cytotoxicity Assessment at 120 hours in the Stemina devTOX quickPredict H9 human embryonic stem cell (hESC)-based Assay (AID 2283784)
Summary of the method: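 CellTiter-Fluor RFU, background-subtracted, expressed relative to 0.1% DMSO neutral control by plate. Pluripotent H9 cells; treatment with daily re-dosing. Plates carried 1uM methotrexate (positive) and 5 nM methotrexate (negative) references.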

[8] = ArunA_NOG_NeuriteLength: ArunA Biomedical's Neurite Outgrowth (NOG) Assay for Neurite Length (AID 2283757)
Summary of the method: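 Total neurite length per neuron, from traced βIII-tubulin-labelled processes longer than 10 um on viable Hoechst-gated cells, was scored as decrease from DMSO. Cells were hESC (H9)-derived neurons given 48 h chemical exposure immediately after seeding.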

[9] = ArunA_NOG_NeuritesPerNeuron: ArunA Biomedical's Neurite Outgrowth (NOG) Assay for Neurites Per Neuron (AID 2283758)
Summary of the method: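 Differentiated human H9-derived neurons exposed to chemicals for 48 h from seeding, then stained with Hoechst and βIII-tubulin/DyLight 488. Automated imaging counted neurites (processes >10 um) per valid neuron; loss of signal versus DMSO scored.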

AR (gene 367) = AR (gene 367) (UniProt P10275); experiment: ACEA_AR_agonist_80hr: ACEA Biosciences xCELLigence Real-Time Cell Analysis on Androgen Receptor Agonism for Proliferation (AID 2283783);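 note: hits increase impedance growth signal above DMSO baseline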
Sequence of AR (gene 367) (P10275 whole entry, looked up): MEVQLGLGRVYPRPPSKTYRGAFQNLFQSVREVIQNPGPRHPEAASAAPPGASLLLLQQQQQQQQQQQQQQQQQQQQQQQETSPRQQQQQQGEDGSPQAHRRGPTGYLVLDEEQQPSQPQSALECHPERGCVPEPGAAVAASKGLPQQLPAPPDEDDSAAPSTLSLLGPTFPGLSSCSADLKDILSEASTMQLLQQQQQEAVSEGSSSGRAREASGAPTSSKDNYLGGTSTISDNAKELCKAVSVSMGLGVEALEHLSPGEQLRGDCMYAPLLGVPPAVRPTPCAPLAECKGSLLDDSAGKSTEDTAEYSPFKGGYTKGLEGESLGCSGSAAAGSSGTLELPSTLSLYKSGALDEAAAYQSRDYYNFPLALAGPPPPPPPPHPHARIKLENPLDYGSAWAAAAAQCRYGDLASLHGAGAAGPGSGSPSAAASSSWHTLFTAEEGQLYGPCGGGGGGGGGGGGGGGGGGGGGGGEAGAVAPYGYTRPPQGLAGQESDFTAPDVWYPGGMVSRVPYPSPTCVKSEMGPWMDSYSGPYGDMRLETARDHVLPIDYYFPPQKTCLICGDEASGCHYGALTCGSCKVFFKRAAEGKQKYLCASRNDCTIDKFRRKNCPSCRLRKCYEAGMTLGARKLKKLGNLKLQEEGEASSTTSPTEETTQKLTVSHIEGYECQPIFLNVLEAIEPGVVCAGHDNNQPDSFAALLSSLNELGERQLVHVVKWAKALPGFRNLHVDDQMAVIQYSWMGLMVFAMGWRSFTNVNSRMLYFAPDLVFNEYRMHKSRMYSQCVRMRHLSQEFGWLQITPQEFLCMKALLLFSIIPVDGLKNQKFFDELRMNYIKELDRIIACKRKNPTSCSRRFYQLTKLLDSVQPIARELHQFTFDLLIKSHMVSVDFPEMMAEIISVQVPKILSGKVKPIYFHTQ
Summary of the method: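 Impedance (RT-CES) growth signal at 80 h post-dose; 22Rv1 cells, 8-pt 1:4 series, top 100 uM final, DMSO ≤0.5%; duplicate plates; gain-of-signal fit relative to DMSO baseline.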

CNC(=O)Oc1cccc2c1OC(C)(C)O2
outcome [1]: inactive | outcome [2]: inactive | outcome [3]: inactive

C[Si](Cn1cncn1)(c1ccc(F)cc1)c1ccc(F)cc1
outcome [4]: inactive | outcome [5]: inactive | outcome [6]: inactive | AC50 [1]: 60.4 µM (active) | AC50 [2]: 50 µM (active) | AC50 [3]: 76.2 µM (active) | AC50 [7]: 80.6 µM (active)

CN(C)NC(=O)CCC(=O)O
outcome [1]: inactive | outcome [2]: inactive | outcome [3]: inactive

CCCSP(=O)(OCC)SCCC
outcome [1]: inactive | AC50 [2]: 28.8 µM (active)

CC1=NNC(=O)N(/N=C/c2cccnc2)C1
outcome [4]: inactive | AC50 [5]: 59.4 µM (active) | AC50 [8]: 73.8 µM (active) | AC50 [9]: 65 µM (active) | AC50 [6]: 66.2 µM (active) | outcome [1]: inactive | outcome [2]: inactive | outcome [3]: inactive | outcome [7]: inactive

Nc1c(Cl)cc([N+](=O)[O-])cc1Cl
AC50 [1]: 58.4 µM (active) | AC50 [2]: 50 µM (active)

CCC(=O)Nc1ccc(Cl)c(Cl)c1
outcome [1]: inactive | AC50 [2]: 20.7 µM (active)

CNc1cnn(-c2cccc(C(F)(F)F)c2)c(=O)c1Cl
outcome [1]: inactive | outcome [2]: inactive | outcome [7]: inactive

CC(Oc1cccc(Cl)c1)C(=O)O (centres undefined)
outcome [2]: inactive

CSC1=N[C@@](C)(c2ccccc2)C(=O)N1Nc1ccccc1
AC50 [1]: 31.6 µM (active) | AC50 [2]: 18.1 µM (active) | AC50 [7]: 30.1 µM (active)

CON=C(C(=O)OC)c1ccccc1CON=C(C)c1cccc(C(F)(F)F)c1
AC50 [1]: 26.4 µM (active) | AC50 [2]: 14.5 µM (active) | AC50 [3]: 90.5 µM (active) | outcome [7]: inactive

CC(C)N(C(=O)SCC(Cl)=C(Cl)Cl)C(C)C
AC50 [1]: 89.9 µM (active) | AC50 [2]: 81 µM (active) | AC50 [3]: 77.3 µM (active) | outcome [7]: inactive

CSc1nc(NC(C)C)nc(NC(C)C)n1
outcome [1]: inactive | outcome [2]: inactive | outcome [3]: inactive | outcome [7]: inactive

COP(=O)(OC)SCn1c(=O)oc2cc(Cl)cnc21
AC50 [1]: 23.7 µM (active) | AC50 [2]: 17.2 µM (active) | AC50 [3]: 76.2 µM (active) | outcome (AR (gene 367)): inactive

Cc1nn(-c2cc(NS(C)(=O)=O)c(Cl)cc2Cl)c(=O)n1C(F)F
outcome [1]: inactive | outcome [2]: inactive | outcome (AR (gene 367)): inactive | outcome [7]: inactive

N#CSCSC#N
AC50 [1]: 7.42 µM (active) | AC50 [2]: 7.39 µM (active) | AC50 [3]: 6.97 µM (active) | AC50 [7]: 20.5 µM (active)

CCC(CC)Nc1c([N+](=O)[O-])cc(C)c(C)c1[N+](=O)[O-]
AC50 [1]: 64.5 µM (active) | AC50 [2]: 50 µM (active) | AC50 [3]: 76.8 µM (active)

COc1cc(OC)nc(Sc2cccc(Cl)c2C(=O)O)n1
outcome [2]: inactive

CCCCOC(=O)[C@@H](C)Oc1ccc(Oc2ccc(C#N)cc2F)cc1
AC50 [1]: 27.6 µM (active) | AC50 [2]: 62.3 µM (active) | outcome [3]: inactive | AC50 [7]: 93.9 µM (active)

Cc1ccn2nc(S(=O)(=O)Nc3c(F)cccc3F)nc2n1
outcome [1]: inactive | outcome [2]: inactive | outcome [7]: inactive

CC(C)=CC1C(C(=O)OCN2C(=O)C3=C(CCCC3)C2=O)C1(C)C (centres undefined)
AC50 [1]: 44 µM (active) | AC50 [2]: 48.1 µM (active) | outcome (AR (gene 367)): inactive

O=c1ccc(=O)[nH][nH]1
outcome [3]: inactive

COc1cccc(C(=O)NN(C(=O)c2cc(C)cc(C)c2)C(C)(C)C)c1C
AC50 [2]: 76.4 µM (active) | outcome [3]: inactive

C[N+]1(C)CCCCC1
outcome [1]: inactive | outcome [2]: inactive | outcome [7]: inactive

CCNc1nc(Cl)nc(NC(C)(C)C#N)n1
AC50 [2]: 27 µM (active)

CCOP(=S)(OCC)OC(Cl)C(Cl)(Cl)Cl (centres undefined)
AC50 [3]: 76.4 µM (active)

Nc1nc(N)nc(NC2CC2)n1
outcome [2]: inactive | outcome [3]: inactive

FC(F)C(F)(F)OCC(Cn1cncn1)c1ccc(Cl)cc1Cl (centres undefined)
AC50 [1]: 66.4 µM (active) | AC50 [2]: 60.5 µM (active) | AC50 [3]: 75.7 µM (active) | outcome [7]: inactive

CNC(=O)ON=C(SC)C(=O)N(C)C
outcome [1]: inactive | outcome [2]: inactive | AC50 [3]: 65.5 µM (active) | outcome (AR (gene 367)): inactive

CC(COc1ccc(Oc2ccccc2)cc1)Oc1ccccn1 (centres undefined)
AC50 [1]: 58.9 µM (active) | AC50 [2]: 64.6 µM (active) | outcome [3]: inactive | outcome [7]: inactive

CCOP(=S)(OCC)SCCSCC
AC50 [1]: 78.1 µM (active) | AC50 [2]: 80.6 µM (active) | outcome [7]: inactive

CSc1nnc(C(C)(C)C)c(=O)n1N
outcome [1]: inactive | outcome [2]: inactive | outcome [3]: inactive | outcome [7]: inactive

CN1COCN(Cc2cnc(Cl)s2)C1=N[N+](=O)[O-]
outcome [2]: inactive

CCC(=NOC/C=C/Cl)C1=C(O)CC(C2CCOCC2)CC1=O (centres undefined)
outcome [1]: inactive | outcome [3]: inactive | outcome [7]: inactive

C=C(C)[C@H]1Cc2c(ccc3c2O[C@@H]2COc4cc(OC)c(OC)cc4[C@@H]2C3=O)O1
AC50 [1]: 0.284 µM (active) | AC50 [2]: 0.413 µM (active) | outcome [3]: inactive | outcome (AR (gene 367)): inactive | AC50 [7]: 0.515 µM (active)

CCOP(=O)(SC(C)CC)N1CCSC1=O (centres undefined)
outcome [2]: inactive

CCOP(=S)(OCC)Oc1cc(C)nc(C(C)C)n1
outcome [1]: inactive | outcome [2]: inactive | AC50 [3]: 82 µM (active) | AC50 [7]: 87.1 µM (active)

CC(C)[C@H](C(=O)O[C@H](C#N)c1cccc(Oc2ccccc2)c1)c1ccc(Cl)cc1
AC50 [1]: 17.2 µM (active) | outcome [7]: inactive

CCOP(=O)(OCC)Oc1cc(C)nc(C(C)C)n1
outcome [2]: inactive | outcome [3]: inactive

CN(C)C(=O)Nc1cccc(C(F)(F)F)c1
outcome [2]: inactive | outcome [3]: inactive | outcome [7]: inactive

COP(=O)(OC)OC(Br)C(Cl)(Cl)Br (centres undefined)
AC50 [1]: 75.1 µM (active) | AC50 [2]: 61.3 µM (active) | AC50 [3]: 30.7 µM (active) | outcome (AR (gene 367)): inactive

CC(C1CC1)C(O)(Cn1cncn1)c1ccc(Cl)cc1 (centres undefined)
AC50 [1]: 49.8 µM (active) | AC50 [2]: 49.8 µM (active) | outcome [3]: inactive | outcome [7]: inactive

CCCOc1nn(C(=O)NS(=O)(=O)c2ccccc2C(=O)OC)c(=O)n1C
outcome [1]: inactive | outcome [2]: inactive | outcome (AR (gene 367)): inactive

Source: PubChem BioAssay (EPA / NIEHS)
